NS1 function inh: inhibitors of influenza NS1 protein function | 0.4% of 270,000 active | Potency, µM (titrated, usually from 46.1 µM), for inactives: top-dose activity, positive = more growth | AID 2326; calls by dose curve; note: potency is the fitted concentration of half-maximal effect; actives are rising curves; nearly all actives have a fitted effect of over 50% in size
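Recovery from NS1-induced slow growth read by OD600 in budding yeast switched to galactose assay medium (pH 6.0, -URA) at 1:100 dilution. Compound 23 nl per well; the matching strain lacking NS1 serves as control.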
Shiga inhibitor: blocks Shiga toxin action in Vero cells | Vero cells, Shiga toxin protein synthesis inhibition reporter | AID 2315 | 9.2% of 290,000 active | inhibition, % at 38.7 µM; in the data active = inhibition mostly above about 28%, no sharp cut-off; inactive = mostly below about 43%; note: 0% is about no effect
CHX counter: affects cycloheximide protein synthesis inhibition readout, counter-screen. AID 2314. max response, %. cell reporter, cycloheximide protein synthesis inhibition counterscreen. 12% of 300,000 active; in the data active = max response mostly above about 13%, no sharp cut-off; inactive = mostly below about 14%; note: read at 38.3 µM for the half of the compounds with a filed dose; 0% is about no effect
SARS PLP yeast: inhibitors of SARS-CoV papain-like protease in yeast; S. cerevisiae expressing SARS-CoV PLpro, growth rescue; Potency, µM (titrated, usually from 32.9 µM), for inactives: at the top dose activity, positive = growth rescue, usual class: activators; 0.19% of 330,000 active; AID 485353; calls by dose curve; note: potency is the fitted concentration of half-maximal effect; 0% is about no effect; nearly all actives have a fitted effect of over 55% in size
Pf growth 48h: inhibits P. falciparum growth in the first generation, 48 h | AID 504832 | P. falciparum luciferase growth in erythrocytes, 48 h | 5.9% of 310,000 active | Potency, µM (highest dose often 28.7 µM), without a hit: top-dose activity change, negative = inhibition, actives largely listed as inhibitors; note: potency is the fitted concentration of half-maximal effect; % is set by controls: 0 for no effect and ±100 for the full control effect
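Here the parasites carry a stable luciferase gene and grow inside erythrocytes in Albumax-based RPMI medium with compound for one erythrocytic cycle. Activity is scored as loss of luminescent signal.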
Pf growth 96h: P. falciparum growth inhibition at 96 hour, primary screen for plastid delayed-death inhibitors. P. falciparum luciferase reporter growth, 96 h. 6.9% of 320,000 active. Potency, µM (series often up to 28.7 µM), for the others: at the top dose activity change, negative = inhibition, most hits filed as inhibitors; note: potency is the fitted concentration of half-maximal effect; % is set by controls: 0 for no effect and ±100 for the full control effect
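P. falciparum expressing integrated firefly luciferase, in erythrocytes at 2% hematocrit, 0.05% parasitemia, incubated with compounds 96 h at 37 C, 5% CO2. Growth inhibition read as loss of luminescence; two-generation exposure targets delayed-death apicoplast inhibitors.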
* hit, by the source's call; ? = inconclusive; . = not tested or not shown; [ ] = another dose, or the depositor's remark. Shown are actives, neighbours in structure and some others; about 21% of the full set was active somewhere. Unless noted, calls come from the whole dose curve; as a rule, active = well fitted inhibition curve with a large enough effect; inconclusive = small, poorly fitted or top-dose-only effect, or another doubt; inactive = no such curve, though single readings can be large or run the other way.

SMILES	NS1 function inh	Shiga inhibitor	CHX counter	SARS PLP yeast	Pf growth 48h	Pf growth 96h
Cc1ncc(CO)c(/C=N/NC(=O)c2ccc(Br)cc2)c1O	4%	-6	1	?	?	?
O=c1oc2ccccc2n1Cc1ccccc1Cl	-5%	-3	-1	-3%	4%	4.7µM*
COc1ccc([C@H]2[C@H](C(=O)OC(C)(C)C)N3N=Cc4ccccc4C3C23C(=O)c2ccccc2C3=O)cc1OC (stereo not given in full)	7%	46	10	0%	10µM*	9.3µM*
COc1cc(/C=C/C(=O)O)cc(S(=O)(=O)Nc2ccc3c(c2)CCC3)c1OC	20%	-7	-5	4%	-3%	-1%
Cc1ccc(S(=O)(=O)N2CCOCC2)cc1C(=O)OCC(=O)NCc1ccccc1	.	.	.	.	?	-9%
CC(=O)Nc1ccc(SC[C@H](c2ccccc2)N2CCN(CCc3ccccc3)CCC2=O)cc1	-2%	25	-1	1%	13µM*	7.4µM*
CCOC(=O)c1c(C)[nH]c(C)c1C(=O)CSc1nc2ccccc2c(=O)n1-c1ccccc1C	8%	31	-1	-5%	10µM*	?
COc1ccc(Cn2c(CCC(=O)Nc3ccc(CC#N)cc3)nc3cccnc32)cc1	11%	-17	-5	7%	?	3.7µM*
CCOc1ccc(CCNC(=O)CN(C)S(=O)(=O)c2cccs2)cc1OCC	.	.	.	2%	?	?
CCN(CCCCCN(C)C)Cc1cc2ccccc2o1	?	8	3	-1%	10µM*	5.2µM*
c1ccc(-c2noc(COc3ccc4c(c3)OCO4)n2)cc1	-28%	55*	26*	3%	196%	1%[5.75 µM]
CNC(=S)N1CCN(c2nc(-c3cccc(OC)c3)cs2)CC1	10%	1	9.9*	3%	-12%	12µM*
COCCNC(=O)[C@@H]1CCCN1C(=O)C1CCN(S(=O)(=O)c2ccc(C)cc2)CC1	0%	-1	8	-3%	18%	-6%
Nc1cc(-c2ccccc2)c[nH]c1=O	.	25	4	.	.	.
O=C(c1cc2ccccc2oc1=O)N1CCOCC1	?	73*	39*	0%	5%	25%
c1ccc(C2=Nc3ccccc3SC2c2nc3ccccc3[nH]2)cc1 (stereo not given)	-30%	87*	36*	.	?	?
O=CNCC(=O)NCCc1ccc(Cl)cc1	0%	-16	-3	-3%	0%	?
COc1ccccc1CNC(=O)CN1C(=O)COc2ccc(S(=O)(=O)N3CCCCC3)cc21	6%	2	11	4%	?	-9%
CCN(Cc1ccncc1)C(=O)c1cc(COc2ccc(F)cc2F)on1	-4%	-1	10	-11%	-2%	?
Cn1nc(C(F)(F)F)c2cc(C(=O)Nc3ccc(C(F)(F)F)cc3)sc21	-8%	8	0	0%	6.6µM*	?
CN(C)/C=C/C(=O)c1ccc(Cl)cc1	-49%	-5	9	-16%	-18%	33%
O=C1Nc2ccccc2C1C(C[N+](=O)[O-])c1ccccc1 (stereo not given)	1%	-9	-3	0%	14%	10%
O=C(Cc1ccccc1)NNC(=O)C1CCCC1	4%	26	8	0%	?	1%
Cc1ccc(C(=O)NNC(=O)Cc2cccs2)cc1	10%	29	20*	6%	54%	45%
COc1cccc(Nc2ncccc2C(=O)Nc2ccccc2)c1	-22%	11	6	-22%	?	.
SMILES	NS1 function inh	Shiga inhibitor	CHX counter	SARS PLP yeast	Pf growth 48h	Pf growth 96h
N#Cc1ccccc1NC(=O)c1ccc2c(Cl)c3c(nc2c1)CCCC3	-15%	91*	53*	?	?	4%
O=C(COC(=O)CCCSc1nc2ccccc2[nH]1)Nc1ccc(Cl)cc1	-19%	-4	-4	4%	10%	-23%
CC1CCCN(S(=O)(=O)c2ccc(C(=O)Nc3ccccc3-c3nc4ccccc4[nH]3)cc2)C1 (stereo not given)	-9%	-9	-9	-14%	1.5µM*	?
CCc1cccc(Nc2cc(C)nc3nc(C)nn23)c1	-12%	17	-1	12%	5.2µM*	8.3µM*
O=C(c1ccc2c(c1)OCO2)C1CCCN(C(=O)c2cnn(Cc3ccccc3)c2)C1 (stereo not given)	-4%	38*	21*	-2%	-6%	429%
COc1ccc(S(=O)(=O)N(C)C[C@H]2Oc3ccc(NC(=O)C4CC4)cc3C(=O)N([C@H](C)CO)C[C@@H]2C)cc1	.	.	.	-1%	.	.
C(=N\Nc1ccc(-n2ccnc2)nn1)/c1ccccc1	1%	24	0	-4%	15%	.
COc1ccc(-c2noc(N3CCC(C(=O)N(C)c4ccccc4)CC3)n2)cc1	-54%	13	8.2*	8%	?	1%
CCN(C(=O)Cn1nnc(-c2ccccc2)n1)C1CCS(=O)(=O)C1 (stereo not given)	.	.	.	0%	3%	1%
Cc1ccc(-c2nc(S(=O)(=O)c3ccc(F)cc3)c(SCC(=O)NCC3CCCO3)o2)cc1 (stereo not given)	9%	-10	0	-34%	8%	0%
COc1ccc(C(=O)Nc2cnc(NC(=O)c3cccs3)cc2C)cc1	-18%	60	46*	-2%	-13%	?
COc1ccc(Cn2c(-c3ccco3)nc3c(c(=O)c4ccccc4n3C)c2=O)cc1	-3%	-6	1	-2%	11%	-2%
Cc1cc(Cl)c2oc(C(=O)N(C)CCc3cnn(C)c3)c(C)c2c1	-12%	-1	8	9%	-1%	10µM*
CC(=O)c1cnc2nc(SCc3ccc(C)cc3)nn2c1C	-8%	.	-2	-2%	28%	13µM*
Cc1ccccc1-n1c(O)c(/C=C2/C(c3ccccc3)=Nc3ccccc32)c(=O)[nH]c1=O	-15%	86*	54*	-84%	12µM*	-15%
O=C(NNS(=O)(=O)c1ccc(F)cc1)c1cc2ccccc2cc1O	2%	-2	-3	-2%	39%	2%
CN(C)C(=O)CCc1ccc2c3c([nH]c2c1)[C@]1(CCC2CCCC2)[C@@H](C(=O)N2CCOCC2)C[C@H](CC(=O)NCCN2CCOCC2)C(=O)N1CC3	.	.	.	-11%	.	.
CS(=O)(=O)c1ccc([C@H](O)[C@H](CF)NC(=O)C(Cl)Cl)cc1	.	.	.	.	?	2µM*
Cc1ccc(NC(=O)C(=O)NCc2ccncc2)cc1	.	29	23	1%	38%	29%
CCNC(=O)CC1C(=O)N(c2ccc(F)cc2)C(=O)N1CCc1ccc(OC)cc1 (stereo not given)	0%	-4	-5	-7%	12%	1%
Cc1cc(NC(=O)Nc2ccc(Cl)cc2)no1	-23%	.	27*	-11%	74%	?

Bioassay records deposited in PubChem BioAssay by National Center for Advancing Translational Sciences (NCATS).
